Measured values: ChEMBL document CHEMBL4513216, “Probing the Open Global Health Chemical Diversity Library for Multistage-Active Starting Points for Next-Generation Antimalarials” (ACS Infect Dis, 2020)
Screen size: about 69,000 compounds; about 8,600 (12%) showed an effect of 50% or more. What follows is part of a selection rich in strong results, with near analogues and random picks from the rest.

System: Plasmodium berghei
Experiment: Screen against P. berghei liver stage (PbLuc), transformed with Luciferase, at 10uM
Type: functional, HepG2
Conditions: tested at 10 uM

Row | SMILES | INHIBITION
1 | Cc1cc(C)n(CC2CCCN2C(=O)c2ccc3nncn3c2)n1 (centres undefined) | -54.6%
2 | CCN1CCC2(CC1)CC(NCc1cccc(C)n1)c1ccccc1O2 (centres undefined) | -4.88%
3 | Cc1ccc(C)c(S(=O)(=O)NCCC(=O)NCc2ccoc2)c1 | -0.514%
4 | CCCN1CCC(CC(=O)N(C)CC(=O)c2ccc(O)cc2)CC1 | 56.1%
5 | COc1cccc(CN(C)Cc2c(C)noc2C)c1OC | -6.61%
6 | COCCN1CCOCC12CCN(C(=O)c1ccncc1)CC2 | 47.4%
7 | CCc1nc(CN2CCCN(CC(=O)N3CCOCC3)CC2)no1 | 13.8%
8 | CCc1cnc(C)nc1N1CCS(=O)(=O)CC1 | 57.3%
9 | COc1ccc(C2CCN(S(=O)(=O)CCCC#N)CC2)cc1 | 59.1%
10 | Cc1cnn(CCNCc2ccccc2OCc2ccccn2)c1 | -15.5%
11 | c1ccc(-c2cc(CN3CCCC(Cn4cncn4)C3)on2)cc1 (centres undefined) | 11.6%
12 | CCOC(=O)N1CCN(C(=O)c2cc(-c3ccc(Cl)cc3Cl)on2)CC1 | -6.91%
13 | CC(C)c1nn(C)c(N(C)C)c1CNCc1ccc2c(c1)OCCO2 | 19.6%
14 | CCn1cc(CN2C[C@@H]3CCCN3C[C@H]2CCSC)cn1 | 35.2%
15 | O=C1CCN(CCS(=O)(=O)c2ccc(Cl)cc2)CCN1 | 7.43%
16 | CC/C=C(\C)CN1CCC(CNC(=O)c2ccnc(N)c2)C1 (centres undefined) | -5.8%
17 | Cc1nc2sccn2c1CNc1cc(C(=O)O)ccc1F | -15.7%
18 | COc1ccc(C[C@H]2CN(C(=O)CS(C)(=O)=O)CC[C@H]2OC)cc1 | 33.4%
19 | Cc1ccc(CNc2ccccc2SCCC(N)=O)s1 | 39.7%
20 | Cc1ccc(CN2CCCn3nnc(COCC4CC4)c3C2)s1 | 23.3%
21 | CN(C)[C@@H]1CN(Cc2ccccn2)C[C@H]1c1cn(C)c2ccccc12 | 13.55%
22 | Cn1cnnc1S(=O)(=O)C1CCN(S(=O)(=O)c2ccc(F)c(Cl)c2)CC1 | 81.9%
23 | Cc1nn(C)c(N(C)C)c1CNCc1ccc(OCCN(C)C)cc1 | 27.6%
24 | Cc1cc(NC(=O)CN2CCn3c(nnc3C(C)C)C2)no1 | 63.9%
25 | O=C(c1ccc2cc[nH]c2c1)N1CCCN(Cc2cscn2)CC1 | 13.6%
26 | O=C1[C@@H]2CCN(Cc3ccc(F)cc3)C[C@@H]2OCCN1c1cccnc1 | 24.9%

Row | SMILES | INHIBITION
27 | COc1c(Cl)cc(Cl)cc1CN1CCC(C(N)=O)C1 (centres undefined) | -11.3%
28 | O=C(C1CCCC1)N1C[C@@H]2CCN(c3cnccn3)C[C@@H]2C1 | 16.1%
29 | Cc1ccc(CN(C)c2cc(N3CCCC3CO)ncn2)s1 (centres undefined) | -21.4%
30 | c1csc(N2CCN(c3ncnc4sccc34)CC2)n1 | 38.5%
31 | O=c1c2c[nH]c(N3CCOCC3)nc-2cn1Cc1cccc(F)c1 | 33.4%
32 | O=S(=O)(C1CC1)N1CCc2ncnc(-c3ccncc3)c2CC1 | 12.1%
33 | COc1cccc(-c2cccc(CN3C[C@H]4CC[C@@H](C3)N(C)C4=O)c2)c1 | 61%
34 | Cc1cc(-c2cnc(N3CCSCC3)nc2C(C)C)on1 | 50.8%
35 | Cc1nccn1C1CCCN(C(=O)c2ccnc(-n3ccnc3)c2)C1 (centres undefined) | 18.2%
36 | N#Cc1ccc(NC(=O)N2CCCCC2CN2CCCC2=O)cc1 (centres undefined) | 44.9%
37 | Cc1n[nH]c(C2CN(Cc3nnc(C4CC4)n3C)CCO2)n1 (centres undefined) | 33.7%
38 | Cc1cc(=O)n(CC(=O)Nc2ccc(Cl)cc2)nc1C | 25%
39 | Nc1cc2c(nn1)CCN(C(=O)c1cccnc1Oc1ccccc1)C2 | -18.7%
40 | Cc1nc(CN2CCCN(C(=O)CCc3ccco3)CC2)cs1 | 12.7%
41 | CCOc1ccnc(N2CCCN(c3nc(CC)ns3)CC2)n1 | -12.5%
42 | Cc1cc(NC(=O)CN2CCn3c(C)nnc3C2)no1 | 45.1%
43 | Cc1cc(C)n(CC2CCCN2C(=O)c2cccn3ccnc23)n1 (centres undefined) | 15.32%
44 | COc1cc(C)sc1C(=O)N1CC(c2cccnc2)C1 | 56.8%
45 | CCOCCCNC(=O)C(C)n1cc(Br)cn1 (centres undefined) | 5.05%
46 | Clc1ccc2cccnc2c1CN1CCCCC1Cn1cncn1 (centres undefined) | 45.65%
47 | CC(C)n1cc(CN2CCCN(C(=O)c3cc(Cl)c[nH]3)CC2)cn1 | 54.9%
48 | CNC(=O)c1ncn2c1CN(CCC(C)C)S(=O)(=O)c1ccccc1-2 | 64.9%
49 | Cc1ccc(OCCN(C)C(=O)NC(C)c2nncn2C)cc1 (centres undefined) | 21.5%
50 | COc1ccccc1C(=O)N1CCC(O)(c2cccc(C)c2C)CC1 | 24.2%
51 | CS(=O)(=O)N1CCCC12CCCN(C(=O)c1ccc[nH]1)C2 (centres undefined) | -24.8%
52 | COCCc1noc(CN2CCCCC2Cn2cccn2)n1 (centres undefined) | -2.33%

Row | SMILES | INHIBITION
53 | CNC(=O)[C@@H]1COC[C@H]2CN(C(=O)c3ccc(C)c(C)c3)C[C@H]21 | 51.2%
54 | O=c1[nH]c(COc2ccc(Cl)cc2)nc2c1CCNC2 | -9.66%
55 | CC(C)CNC(=O)CNc1c(NCc2ccco2)c(=O)c1=O | 31.3%
56 | COc1ccc(CNCC(C)Oc2ccccn2)cc1Br (centres undefined) | -33.2%
57 | Cc1csc([C@H]2C[C@@H]3CCN(Cc4cnn(C)c4)C[C@H]3O2)n1 | -63.5%
58 | Cc1nccn1C1CCCN(C(=O)c2cnn(C)c2C2CC2)C1 (centres undefined) | -3.58%
59 | COCCCN1C(=O)CC[C@H]2CN(Cc3ccc4nonc4c3)CC[C@H]21 | 53.4%
60 | CN(CC1CC1)S(=O)(=O)c1ccc(C(F)(F)F)cc1C#N | 47.2%
61 | O=C1CC2(CCN(C(=O)c3ccccn3)CC2)Oc2c(Cl)cc(Cl)cc21 | 4.57%
62 | COc1cc(C(=O)N2CC3(CCNCC3)c3cc(Cl)ccc32)ccn1 | -17.1%
63 | COCCN1CCC(CN(CC2CCCO2)C(=O)CCNC(C)=O)CC1 (centres undefined) | -14.9%
64 | CC(C)[C@@H]1CN(C(=O)NCc2ccco2)C[C@H]1N(C)C | 31.4%
65 | CNC(=O)[C@@H]1C[C@H]2CN(c3ncccn3)C[C@H]2N1C(C)C | 24.6%
66 | Cn1nnc2c1C(COCc1ccccn1)CN(C(=O)c1cccs1)C2 (centres undefined) | 31.8%
67 | CCN(c1ccc(C(=O)NCc2ccnc(C)n2)cc1)C(C)C | 0.433%
68 | CCc1nc(CN2CCCN(c3nc4ccccc4o3)CC2)no1 | -8.19%
69 | N#CC1(C(=O)N2CCN(Cc3cscn3)CC2)CCCCC1 | 25.6%
70 | CCS(=O)(=O)N1CCC2(CC1)CC(CC(=O)NC1CC1)c1ccccc12 (centres undefined) | -5.22%
71 | O=C(O)CC(CC(=O)NCc1ccsc1)c1cccs1 (centres undefined) | -24%
72 | CC(=O)Nc1ncc(S(=O)(=O)Nc2cccc(O)c2)s1 | 13.5%
73 | CCN1Cc2c(C(=O)NC(C)C(C)C)ncn2-c2ccccc2S1(=O)=O (centres undefined) | 29.9%
74 | Cc1cnc(N2CC3(CCN(C(=O)c4cccnc4)C3)C2)nc1 | 22.2%
75 | CSCC(CCO)NC(=O)Nc1cc(C)ccc1C (centres undefined) | 40.9%
76 | CC(=O)N(C)Cc1ccccc1NC(=O)N(C)CCc1cccs1 | 52.3%
77 | Cc1c(C(C)NC(=O)C2CCCCC2)cnn1C (centres undefined) | 8.12%
78 | c1csc(N2[C@H](Cn3cncn3)C[C@@H]3CNCC[C@@H]32)n1 | -86.4%

Row | SMILES | INHIBITION
79 | CC(C)N1CCOC(CC(=O)N2CC(c3ccncc3)C2)C1 (centres undefined) | 31.2%
80 | COc1ccccc1OC1CN(C(=O)c2ccccc2C(C)=O)C1 | 65.7%
81 | CN(Cc1cccnc1)[C@@H]1CN(C(=O)c2ccco2)[C@@H]2CCCO[C@H]12 | 3.17%
82 | CCCOC(=O)N1CCCC2(CCN(Cc3cccc(C#N)c3)C2)C1 (centres undefined) | 2.7%
83 | Cc1nnc(SCCC(=O)N(C)Cc2ccc(F)cc2Cl)[nH]1 | 51.1%
84 | OC1(c2ccc(F)cc2)CCN(Cc2ccccc2N2CCCC2)CC1 | 43.4%
85 | CC(C)CN1C(=O)C2(CCN(Cc3cccs3)C2)c2ccccc21 (centres undefined) | 20.4%
86 | O=S(=O)(NC[C@H]1OC[C@@H](NCc2cccs2)[C@@H]1O)c1ccccc1 | 51%
87 | CNC(=O)CCN1CCC(c2nnc(Cn3cccn3)n2C2CC2)CC1 | -0.71%
88 | Cc1nc(C(=O)N(C)C)nn1-c1ccccc1C(C)C | 30.8%
89 | CCCc1nc(C(C)(C)NC(=O)C2CC(=O)N(CC(C)C)C2)no1 (centres undefined) | -5.25%
90 | Cc1cc(CN(C)C(=O)NC2CCN(c3ncccn3)CC2)no1 | 27.1%
91 | CC(C)c1noc(C(C)N2CCN(CCCN3CCCC3=O)CC2)n1 (centres undefined) | -38.7%
92 | COc1ccnc(CN(C)C(=O)CSc2nnc(N)s2)c1 | 71.4%
93 | O=C1N(Cc2ccc(F)c(F)c2)CCCC1(O)CNCC1CCCCC1 (centres undefined) | 68.8%
94 | Cc1cccc(CN2CCC3(CC2)COC(COCC2CC2)C3)n1 (centres undefined) | 43%
95 | CC(C)NC(=O)C1CN(C(=O)CCc2ccccc2)CC12CCOCC2 (centres undefined) | 20.9%
96 | CN(C)[C@@H]1CN(C(=O)c2ccc(C#N)cc2)[C@@H]2CCCO[C@H]12 | -73.3%
97 | COc1cc2cc(C(=O)NCC(=O)O)n(C)c2c(OC)c1OC | 57.3%
98 | CC(=O)NCCCNC(=O)N(C)C(C)Cc1ccc(Cl)cc1 (centres undefined) | -6.99%
99 | O=C(N1CCOCC1)N1CCC2(CC1)CN(c1ccccn1)CCO2 | 67.2%
100 | CCC(Nc1ccc(CCN2CCCCC2)cc1)C(N)=O (centres undefined) | 57.2%
101 | c1coc(-c2noc(CN3CCCC3Cn3cncn3)n2)c1 (centres undefined) | 31.8%
102 | CCc1cc(C(=O)N2CCC(c3cc4ncccc4cn3)CC2)on1 | 20.8%
103 | Cc1ccc(NC(=O)Cn2ccc3c(=O)n(C)ccc32)cc1F | 11.9%
104 | Cc1nn(C)c2c(NCCCn3cccn3)ncnc12 | -43.4%
